The text below walks through data of PubChem BioAssay AID795 (NMMLSC, 2007).

In all, about 24,000 compounds went through this assay and about 130 (0.54%) were called active. The entries come from a sample that favours actives as a whole. A number with no mark means an inactive call.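 How the source made its calls: active means side scatter shift above 30%; inactive means the rest.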

The nature of this assay: inducers of granularity increase in LNCaP cells – cell-based, flow cytometry side scatter, primary screen (AID 795).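 Further: androgen-responsive LNCaP prostate cancer cells in charcoal-stripped serum medium; percent of cells past a gate set so DMSO wells show 10% shift; higher shift means more granular cells and more differentiation.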 Particulars: LNCaP differentiation, 4 d, at 10 µM, stronger effect = higher value. Background: In flow cytometry, cells or beads pass a laser one at a time.
Consider `CCCN1CCN(C(=O)Cn2ncc3ccccc32)CC1`, for which the side scatter shift was 6%. On to `c1ccc(CCn2nnnc2CN2CCN(C3CCCC3)CC2)cc1`, for which the side scatter shift was 14%.

Regarding `CCOC(=O)CSc1nnc(CNC(=O)Cc2ccccc2)n1-c1ccccc1OC`, the side scatter shift was 15%. In the case of `CCn1cc(C(=O)N2CCN(C3CCCCC3)CC2)c2cc(OC)c(OC)cc2c1=O`, the side scatter shift is 7%. Regarding `CCCOC(=O)c1[nH]c2c(c1C)C(=O)CC(c1cc(OC)c(OC)c(OC)c1)C2` (stereo unspecified), the side scatter shift was 11%. Take `CCOC(=O)Nc1ccccc1N1C(=O)c2ccccc2C1=O`: the side scatter shift is 8%. On to `CCOC(=O)CSc1nc2c(c(=O)n(C)c(=O)n2C)n1Cc1ccccc1F`, for which the side scatter shift was 11%. `CCOC(=O)c1cccc(NC(=O)CCc2c(C)nc3ncnn3c2C)c1`: the side scatter shift is 4%. For `Cn1c(CNC(=O)C(C)(C)C)nc2ccccc21`, the side scatter shift was 3%. Regarding `COc1ccc(OC)c(NC(=O)CC(Cc2ccccc2OC)C(=O)O)c1` (stereo unspecified), the side scatter shift is 15%. Under `COc1ccccc1C(=O)N1CCNC(=O)C1CC(=O)Nc1ccc(Cl)cc1` (stereo unspecified) stands 7%; under `CCOC(=O)c1nc(-c2ccc3c(c2)OCO3)[nH]c1C`, 7%; under `CCn1c(SCC(=O)Nc2ccc3c(c2)OCCO3)nc2c(c1=O)SC(C)C2` (stereo unspecified), 8%.

Turning to `CC1=C(C(=O)OC2CCCCC2)C(c2cccnc2)n2ncnc2N1` (stereo unspecified), the side scatter shift is 1%.

On to `O=C(C1CC1)N1CCN=C1SCc1ccc(Cl)cc1`, for which the side scatter shift was 11%. Take `C=CCn1c(=N)n(CC(O)COc2ccc(OC)cc2)c2ccccc21` (stereo unspecified): the side scatter shift was 8%.

On to `C/C(N)=C(\C#N)C(=O)NCCc1ccccn1`, for which the side scatter shift is 16%.

In the case of `Cc1c2cn[nH]c(=O)c2c(C)n1Cc1ccc(F)cc1`, the side scatter shift was 2%. As to `COc1ccc(CCNC(=O)CSc2nnc(CNC(=O)c3cccs3)o2)cc1OC`, the side scatter shift was 10%. Take `CC1(C)CC(O)C(CCC(O)c2ccccc2)C(C)(C)N1` (stereo unspecified): the side scatter shift is 5%. Under `Cc1cc(C)nc(SCc2nnc(SCC(=O)Nc3ncc(C)s3)n2Cc2ccco2)n1` stands 16%; under `O=C(NCCc1ccc(Cl)cc1)C1CC(=O)N(C2CCCCC2)C1` (stereo unspecified), 24%; under `CCOC(=O)N1CCC(Nc2c(NCCN3CCN(c4cccc(Cl)c4)CC3)c(=O)c2=O)CC1`, 16%. In the case of `Cc1cc(C)nc(-n2nc(C)cc2NC(=O)c2ccc(Br)o2)n1`, the side scatter shift is 9%. On to `OCc1nc(CO)n(Cc2ccccc2)n1`, for which the side scatter shift was 7%. Next, `Cc1cccn2c(=O)c3cc(C#N)c(=O)n(CCCN4CCOCC4)c3nc12`: 4%; `Fc1ccc2nc(Nc3nc4c(s3)CCCC4)sc2c1`: 11%.

Consider `Cc1c(NC(=O)C(C)OC(=O)c2cc3c4ccccc4n(C)c3s2)c(=O)n(-c2ccccc2)n1C` (stereo unspecified), for which the side scatter shift is 7%. Regarding `Cn1c(=O)cc(SCC(=O)N2CCCC2)c2cc(Cl)ccc21`, the side scatter shift is 9%. For the compound `Cc1ccc(N2C(=O)c3oc4ccccc4c(=O)c3C2c2cccnc2)nc1` (stereo unspecified), the side scatter shift was 3%.

Turning to `CC(=O)Nc1cc2ccc(OC(C)=O)cc2oc1=O`, the side scatter shift is 10%. Next, `CCCCn1c(=S)[nH]c2ncccc2c1=O`: 3%; `O=c1c(-c2ccccc2)coc2c(CN3CCOCC3)c(O)ccc12`: 9%. For `COc1ccccc1-n1cnc2cc(NS(=O)(=O)c3ccccc3)ccc21`, the side scatter shift was 11%. Under `COCCN1C(=O)c2oc3c(C)cc(C)cc3c(=O)c2C1c1cccc(O)c1` (stereo unspecified) stands 3%; under `CCN(CC)CCCNC(=O)c1cc(-c2cccc(Cl)c2)on1`, 33% (active).

Regarding `FC(F)Oc1ccccc1C1CC(c2ccc(Br)s2)Nc2ncnn21` (stereo unspecified), the side scatter shift is 11%.

As to `COc1cccc(C(=O)Nc2c3c(nn2-c2cccc(C)c2C)CS(=O)(=O)C3)c1OC`, the side scatter shift is 8%. In the case of `O=C(Nc1ccccc1C(F)(F)F)c1cc(-c2ccc(O)cc2)on1`, the side scatter shift is 5%.

With `COc1ccc(C2C3=C(OC(C)=O)c4ccccc4C3=Nc3c2c(=O)n(C)c(=O)n3C)cc1` (stereo unspecified), the side scatter shift was 13%.

Consider `Fc1cc(F)c2nc(N3CCOCC3)sc2c1`, for which the side scatter shift is 5%. `N#CC1=C(N)C(C#N)(C#N)[C@H](c2ccsc2)[C@H]2COCC=C12`: the side scatter shift is 9%.

As to `O=C(OCc1ccccc1F)c1ccc2c(c1)OCCO2`, the side scatter shift is 10%. Next, `CCCC1CC(C)(C(=O)Cn2[nH]c(=O)ccc2=O)OC1=O` (stereo unspecified): 1%; `CN(Cc1ccccc1)C(=O)CCNC(=O)Cn1cnc2ccccc2c1=O`: 6%.

For `CCOc1ccc(C(=O)N(Cc2ccc(N(C)C)cc2)C2CCS(=O)(=O)C2)cc1` (stereo unspecified), the side scatter shift is 12%. For `O=C(CCCn1c(SCC(=O)c2ccc(F)cc2)nc2ccccc2c1=O)NCc1ccco1`, the side scatter shift was 8%. With `CC(NC(=O)c1ccc(Cl)cc1)C(=O)N1CCCCC1` (stereo unspecified), the side scatter shift is 5%. `Cc1ccc(-c2noc(-c3ccccc3C(=O)NCC3CCCO3)n2)cc1` (stereo unspecified): the side scatter shift was 5%. For `COc1cc2[nH]c(=O)n(CCC(=O)NC3CCN(Cc4ccccc4)CC3)c(=O)c2cc1OC`, the side scatter shift was 2%. For `CC1=NCCN1S(=O)(=O)c1ccc(Br)c(C)c1`, the side scatter shift was 16%. Turning to `CCN(CC)C(=O)c1sc(NC(=O)c2ccco2)c(C#N)c1C`, the side scatter shift was 7%. Next, `O=C(COC(=O)C12CC3CC(CC(C3)C1)C2)NCc1ccco1`: 12%; `CC1C=CCC2C(=O)N(c3cccc(C(=O)N4CCCCCC4)c3)C(=O)C12` (stereo unspecified): 3%; `Cc1nc(NC(=O)C23CCC(C)(C(=O)O2)C3(C)C)sc1C` (stereo unspecified): 4%.

As to `O=C(CNS(=O)(=O)c1ccc(Br)s1)NCc1ccc2c(c1)OCO2`, the side scatter shift was 9%. Under `O=C1N=C(N2CCOCC2)CS1` stands 16%; under `CC1CCCC(C)N1CCCNC(=O)c1cc2c(=O)n(C)c3ccccc3c2n1C` (stereo unspecified), 9%; under `O=C(NC1CCCCC1)C1CCCN(S(=O)(=O)c2cccs2)C1` (stereo unspecified), 4%. For `COc1cccc(NS(=O)(=O)c2ccc3[nH]cc(C(=O)NCCCOC(C)C)c(=O)c3c2)c1`, the side scatter shift was 11%. Next, `CCn1c(=O)cc(SCC(=O)NCc2ccc3c(c2)OCO3)c2ccccc21`: 20%; `CC(C)C[C@H](NC(=O)Nc1cccc(C(F)(F)F)c1)C(=O)O`: 12%; `Cc1cccc(C2c3c(n(C)c(=O)n(C)c3=O)N=C3c4ccccc4C(=O)C32)c1` (stereo unspecified): 36% (active). Under `CSCCC(NC(=O)C1CCC(C)CC1)C(=O)NCc1ccco1` (stereo unspecified) stands 3%; under `Cc1ccc(-n2nc3cc(Cl)c(NC(=O)c4ccco4)cc3n2)cc1`, 36% (active); under `C/C(=N\O)C1(C)N(O)C(C)(C)C(c2ccc(Br)cc2)=[N+]1[O-]` (stereo unspecified), 11%. Turning to `Cn1c(=O)c2c(nc(N3CCCCCC3)n2CC(=O)c2ccc(Br)cc2)n(C)c1=O`, the side scatter shift was 21%.

On to `CCOC(=O)CNC(=O)CN1C(=O)CCSc2ccccc21`, for which the side scatter shift is 7%. `Cc1ccc(N(C(=O)CC2NC(=O)NC2=O)C2(C(=O)NC3CCCC3)CCCCC2)cc1` (stereo unspecified): the side scatter shift was 0%.

With `COc1ccc(NC(=O)C2CCCN(S(=O)(=O)c3cccc4cccnc34)C2)cc1` (stereo unspecified), the side scatter shift is 6%. `COc1cccc(NC(=O)Nc2nnc(N3CCCCC3C)s2)c1` (stereo unspecified): the side scatter shift was 6%. `COc1ccccc1CNC(=O)CCCNS(=O)(=O)c1cccc2nsnc12`: the side scatter shift is 4%.

In the case of `COc1ccccc1NC(=O)CSc1nnc(Cc2cccn2C)n1-c1ccc(F)cc1`, the side scatter shift was 14%. `CC1CCc2c(sc3c2C2=NS(=O)(=O)CCN2C=N3)C1` (stereo unspecified): the side scatter shift was 12%. Next, `O=C(CSc1nc2ncccc2[nH]1)Nc1ccc2c(c1)OCCO2`: 3%. Regarding `COc1ccc(OC)c(CN2C(=O)CCC2(C)C(=O)NC2CCCCCC2)c1` (stereo unspecified), the side scatter shift was 11%. Regarding `CC1Cc2nc(SCC(=O)Nc3ccccc3F)n(C)c(=O)c2S1` (stereo unspecified), the side scatter shift was 7%.

Take `O=C(NCCCN1CCOCC1)c1cc(-c2ccc(Cl)cc2)on1`: the side scatter shift was 8%. Turning to `CCOC(=O)C1CCCN(C(=O)Cn2ncc3c(=O)oc4ccc(C)cc4c32)C1` (stereo unspecified), the side scatter shift is 5%. On to `Cc1cccc(CSc2nnc(Cn3c(=O)sc4ccccc43)n2C)c1`, for which the side scatter shift was 9%. Under `Cc1ccc(S(=O)(=O)n2nc(OC(=O)C(C)(C)C)cc2N)cc1` stands 6%; under `CC1=C(C(=O)Nc2ccccc2)C(c2cccs2)C(C#N)=C(SCC#N)N1` (stereo unspecified), 4%. On to `CC1(C)C(=O)Nc2ccccc2N1C(=O)COC(=O)Cn1cnc2ccccc2c1=O`, for which the side scatter shift was 7%.

Take `Cc1ccc(-c2nnc(SC(C)C#N)n2N)cc1` (stereo unspecified): the side scatter shift was 11%. Take `O=C(Nc1cccnc1)c1noc2c1CCCCC2`: the side scatter shift was 12%. In the case of `Cc1ncn(C23CC4CC(CC(O)(C4)C2)C3)n1`, the side scatter shift was 9%. Under `CC(=O)N1CCc2cc(S(=O)(=O)Nc3ccccc3N3CCN(C)CC3)ccc21` stands 15%; under `Cc1ccc(N2CCN(c3ccc(C)cc3)C2c2ccccn2)cc1`, 16%; under `CCOC(=O)Cn1c(N)c(C(=O)OC)sc1=S`, 0%.

For the compound `Cc1noc(C)c1S(=O)(=O)N1CCCC(C(=O)Nc2nccs2)C1` (stereo unspecified), the side scatter shift was 13%. Consider `CCCCc1nccn1CCn1ccnc1CCCC`, for which the side scatter shift is 7%. Under `CC(=O)NC(C)c1nc2ccccc2n1Cc1ccccc1F` (stereo unspecified) stands 7%; under `Nc1c(C(=O)NCc2ccccc2)nnn1Cc1cccc(Cl)c1`, 24%.

`O=C(c1ccc(=O)[nH]c1)N(Cc1ccco1)C1(C(=O)NC2CCCCC2)CCCCC1`: the side scatter shift was 1%. For `COc1ccc(OC)c(CNC(=O)CCc2nc(-c3cccs3)no2)c1`, the side scatter shift was 12%. Take `Cn1c(=O)cc(OCCCC(=O)N2CCN(c3ccccn3)CC2)c2ccccc21`: the side scatter shift was 2%.
